According to publication PMC11006913:

target: HOXA2 (Homo sapiens, UniProt O43364 129-215, R185T); assay: PBM; 200 nM protein, PBS; details: dsDNA, one strand shown
Sequence (O43364 129-215 R185T): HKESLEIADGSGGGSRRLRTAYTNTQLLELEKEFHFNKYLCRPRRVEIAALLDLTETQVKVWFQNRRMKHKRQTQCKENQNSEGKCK

Sequence	binding signal
AGAGCCCC	7.28 upbm affinity estimate (log intensity, higher = more binding, comparable within an allelic series)
AGAATTAT	9.79 upbm affinity estimate (log intensity, higher = more binding, comparable within an allelic series)
CAATCACA	9.53 upbm affinity estimate (log intensity, higher = more binding, comparable within an allelic series)
GGGAGCCC	7.4 upbm affinity estimate (log intensity, higher = more binding, comparable within an allelic series)
AGTTAACG	9.97 upbm affinity estimate (log intensity, higher = more binding, comparable within an allelic series)
GCAACCCC	7.26 upbm affinity estimate (log intensity, higher = more binding, comparable within an allelic series)
CTGATTAA	11.9 upbm affinity estimate (log intensity, higher = more binding, comparable within an allelic series)
CTACGCCC	7.29 upbm affinity estimate (log intensity, higher = more binding, comparable within an allelic series)
AATCAGCT	10.1 upbm affinity estimate (log intensity, higher = more binding, comparable within an allelic series)
GGATATTA	10.4 upbm affinity estimate (log intensity, higher = more binding, comparable within an allelic series)
CCCCCACC	6.87 upbm affinity estimate (log intensity, higher = more binding, comparable within an allelic series)
GGTAACGA	9.98 upbm affinity estimate (log intensity, higher = more binding, comparable within an allelic series)
CTCATTAC	12.5 upbm affinity estimate (log intensity, higher = more binding, comparable within an allelic series)
GGAGGCGA	7.15 upbm affinity estimate (log intensity, higher = more binding, comparable within an allelic series)
ACTAATGC	10.2 upbm affinity estimate (log intensity, higher = more binding, comparable within an allelic series)
AATTGCTC	10.4 upbm affinity estimate (log intensity, higher = more binding, comparable within an allelic series)
ACACTAAT	11.5 upbm affinity estimate (log intensity, higher = more binding, comparable within an allelic series)
TCATTAGA	12.1 upbm affinity estimate (log intensity, higher = more binding, comparable within an allelic series)
CCTGCCAC	7.29 upbm affinity estimate (log intensity, higher = more binding, comparable within an allelic series)
AACCTAAT	10.5 upbm affinity estimate (log intensity, higher = more binding, comparable within an allelic series)

Sequence	binding signal
GTAATGAC	12 upbm affinity estimate (log intensity, higher = more binding, comparable within an allelic series)
CATTATGG	10.5 upbm affinity estimate (log intensity, higher = more binding, comparable within an allelic series)
TACTTTAA	9.67 upbm affinity estimate (log intensity, higher = more binding, comparable within an allelic series)
CGTCATTA	12.3 upbm affinity estimate (log intensity, higher = more binding, comparable within an allelic series)
CGAGAGGC	7.16 upbm affinity estimate (log intensity, higher = more binding, comparable within an allelic series)
CTACATTA	10.6 upbm affinity estimate (log intensity, higher = more binding, comparable within an allelic series)
CGATTACA	10.3 upbm affinity estimate (log intensity, higher = more binding, comparable within an allelic series)
CTGGGGCC	7.14 upbm affinity estimate (log intensity, higher = more binding, comparable within an allelic series)
CCCCCCCG	6.93 upbm affinity estimate (log intensity, higher = more binding, comparable within an allelic series)
AAGGCCCC	7.25 upbm affinity estimate (log intensity, higher = more binding, comparable within an allelic series)
CAGCCACG	7.22 upbm affinity estimate (log intensity, higher = more binding, comparable within an allelic series)
GAGCCCGC	7.09 upbm affinity estimate (log intensity, higher = more binding, comparable within an allelic series)
AACCGGGC	7.08 upbm affinity estimate (log intensity, higher = more binding, comparable within an allelic series)
CCACCCCC	7.29 upbm affinity estimate (log intensity, higher = more binding, comparable within an allelic series)
CCCCCTCC	6.95 upbm affinity estimate (log intensity, higher = more binding, comparable within an allelic series)
CAGTTAAG	9.01 upbm affinity estimate (log intensity, higher = more binding, comparable within an allelic series)
CCCCCGTC	7.31 upbm affinity estimate (log intensity, higher = more binding, comparable within an allelic series)
GCTCATTA	12.7 upbm affinity estimate (log intensity, higher = more binding, comparable within an allelic series)
ACCTCGCC	7.06 upbm affinity estimate (log intensity, higher = more binding, comparable within an allelic series)

target: HOXA2 (Homo sapiens, UniProt O43364 129-215, R185K); assay: PBM; 200 nM protein, PBS; details: dsDNA, one strand shown
Sequence (O43364 129-215 R185K): as the sequence (O43364 129-215 R185T) above, with T57K counted along it

Sequence	binding signal
AGAGCCCC	10.2 upbm affinity estimate (log intensity, higher = more binding, comparable within an allelic series)
AGAATTAT	11.6 upbm affinity estimate (log intensity, higher = more binding, comparable within an allelic series)
CAATCACA	11.8 upbm affinity estimate (log intensity, higher = more binding, comparable within an allelic series)
GGGAGCCC	10.3 upbm affinity estimate (log intensity, higher = more binding, comparable within an allelic series)
AGTTAACG	12.2 upbm affinity estimate (log intensity, higher = more binding, comparable within an allelic series)
GCAACCCC	10.1 upbm affinity estimate (log intensity, higher = more binding, comparable within an allelic series)
CTGATTAA	12.9 upbm affinity estimate (log intensity, higher = more binding, comparable within an allelic series)
CTACGCCC	10.3 upbm affinity estimate (log intensity, higher = more binding, comparable within an allelic series)
AATCAGCT	11.9 upbm affinity estimate (log intensity, higher = more binding, comparable within an allelic series)
GGATATTA	12 upbm affinity estimate (log intensity, higher = more binding, comparable within an allelic series)
CCCCCACC	9.85 upbm affinity estimate (log intensity, higher = more binding, comparable within an allelic series)
GGTAACGA	12.2 upbm affinity estimate (log intensity, higher = more binding, comparable within an allelic series)
CTCATTAC	13.2 upbm affinity estimate (log intensity, higher = more binding, comparable within an allelic series)
GGAGGCGA	10.6 upbm affinity estimate (log intensity, higher = more binding, comparable within an allelic series)
ACTAATGC	12.2 upbm affinity estimate (log intensity, higher = more binding, comparable within an allelic series)
AATTGCTC	12 upbm affinity estimate (log intensity, higher = more binding, comparable within an allelic series)
ACACTAAT	12.6 upbm affinity estimate (log intensity, higher = more binding, comparable within an allelic series)
TCATTAGA	13 upbm affinity estimate (log intensity, higher = more binding, comparable within an allelic series)
CCTGCCAC	10.3 upbm affinity estimate (log intensity, higher = more binding, comparable within an allelic series)
AACCTAAT	12.1 upbm affinity estimate (log intensity, higher = more binding, comparable within an allelic series)

Sequence	binding signal
GTAATGAC	13.1 upbm affinity estimate (log intensity, higher = more binding, comparable within an allelic series)
CATTATGG	12.3 upbm affinity estimate (log intensity, higher = more binding, comparable within an allelic series)
TACTTTAA	11.6 upbm affinity estimate (log intensity, higher = more binding, comparable within an allelic series)
CGTCATTA	13.2 upbm affinity estimate (log intensity, higher = more binding, comparable within an allelic series)
CGAGAGGC	10.3 upbm affinity estimate (log intensity, higher = more binding, comparable within an allelic series)
CTACATTA	12.2 upbm affinity estimate (log intensity, higher = more binding, comparable within an allelic series)
CGATTACA	12 upbm affinity estimate (log intensity, higher = more binding, comparable within an allelic series)
CTGGGGCC	10.1 upbm affinity estimate (log intensity, higher = more binding, comparable within an allelic series)
CCCCCCCG	9.85 upbm affinity estimate (log intensity, higher = more binding, comparable within an allelic series)
AAGGCCCC	10.3 upbm affinity estimate (log intensity, higher = more binding, comparable within an allelic series)
CAGCCACG	10.5 upbm affinity estimate (log intensity, higher = more binding, comparable within an allelic series)
GAGCCCGC	10.2 upbm affinity estimate (log intensity, higher = more binding, comparable within an allelic series)
AACCGGGC	10.3 upbm affinity estimate (log intensity, higher = more binding, comparable within an allelic series)
CCACCCCC	10.2 upbm affinity estimate (log intensity, higher = more binding, comparable within an allelic series)
CCCCCTCC	9.98 upbm affinity estimate (log intensity, higher = more binding, comparable within an allelic series)
CAGTTAAG	11.5 upbm affinity estimate (log intensity, higher = more binding, comparable within an allelic series)
CCCCCGTC	10.2 upbm affinity estimate (log intensity, higher = more binding, comparable within an allelic series)
GCTCATTA	13.2 upbm affinity estimate (log intensity, higher = more binding, comparable within an allelic series)
ACCTCGCC	10.2 upbm affinity estimate (log intensity, higher = more binding, comparable within an allelic series)

target: VAX1 (Homo sapiens, UniProt Q5SQQ9 86-172); assay: PBM; 200 nM protein, PBS; details: dsDNA, one strand shown
Sequence (Q5SQQ9 86-172): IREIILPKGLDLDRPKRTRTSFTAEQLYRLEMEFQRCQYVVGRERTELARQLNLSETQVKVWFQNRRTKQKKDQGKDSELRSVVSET

Sequence	binding signal
GGGAGCCC	7.23 upbm affinity estimate (log intensity, higher = more binding, comparable within an allelic series)
CTCATTAC	13 upbm affinity estimate (log intensity, higher = more binding, comparable within an allelic series)
TCATTAGA	12.8 upbm affinity estimate (log intensity, higher = more binding, comparable within an allelic series)
GCTCATTA	13.1 upbm affinity estimate (log intensity, higher = more binding, comparable within an allelic series)
